Results published in PubChem BioAssay AID588342 (National Center for Advancing Translational Sciences (NCATS), 2011).
Screen size: about 360,000 compounds; about 25,000 (6.9%) were called active. Inconclusive results (about 9%) are left out. For the sample, actives were picked, then their nearest neighbours and some compounds at random. Values without a mark were called inactive. Calls follow the shape of the dose curve; as a rule, active = well fitted inhibition curve with a large enough effect; inconclusive = small, poorly fitted or top-dose-only effect; inactive = flat fitted curve, though single readings scatter.

molecular target: Luciferin 4-monooxygenase (Photinus pyralis) (UniProt P08659); test: qHTS profiling assay for firefly luciferase inhibitor/activator using purifed enzyme and Km concentrations of substrates (counterscreen for miR-21 project); conditions: purified FLuc, luminescence inhibition; series mostly up to 57.5 µM; activity change, negative = inhibition: at the top concentration; also: nearly all actives have a fitted effect of over 55% in size;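 as to activity change, negative = inhibition: plate controls were vehicle for no effect and reference inhibitor for full effect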
Sequence (P08659 whole entry, looked up): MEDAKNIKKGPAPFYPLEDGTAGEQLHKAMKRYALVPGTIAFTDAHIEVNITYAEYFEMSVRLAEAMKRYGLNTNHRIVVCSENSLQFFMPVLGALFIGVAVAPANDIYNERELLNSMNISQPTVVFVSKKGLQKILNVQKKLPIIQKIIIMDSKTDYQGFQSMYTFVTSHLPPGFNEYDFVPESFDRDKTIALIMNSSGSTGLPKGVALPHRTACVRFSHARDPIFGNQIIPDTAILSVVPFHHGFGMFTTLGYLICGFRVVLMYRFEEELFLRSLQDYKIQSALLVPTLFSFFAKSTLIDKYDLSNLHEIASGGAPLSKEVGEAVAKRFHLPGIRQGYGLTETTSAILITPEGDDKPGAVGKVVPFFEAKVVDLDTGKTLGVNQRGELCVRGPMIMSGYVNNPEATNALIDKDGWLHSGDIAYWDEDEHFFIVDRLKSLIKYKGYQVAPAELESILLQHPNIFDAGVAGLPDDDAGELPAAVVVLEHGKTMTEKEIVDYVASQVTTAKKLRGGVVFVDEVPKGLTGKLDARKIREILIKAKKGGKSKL
Outline: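 Biochemical qHTS of compounds, final roughly 60 µM downward over six points, against 10 nM purified firefly luciferase using Km concentrations of substrates (10 uM D-luciferin, 10 uM ATP) in Tris acetate pH 7.5 buffer; luminescence output.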
Potency is read from the fitted curve at half-maximal effect.

SMILES | activity change, negative = inhibition | Potency
Cc1ccc(CNS(=O)(=O)c2ccc(C(=O)N(C)C)s2)cc1 | -9.37% | 
c1ccc2c(CSCc3nc4ccccc4[nH]3)cccc2c1 |  | 10.7 µM (active)
Cc1nn(-c2ccccc2)c(CC(C)(C)C(=O)O)c1C(=O)O | -1.1% | 
CN(C)C(=O)N1CCNCC1 | 1.03% | 
C#CCN1CC(C)/C(=N/O)CC1C (centres undefined) | 1.93% | 
CSc1nn(Cc2cccc(C)c2)c(N)c1S(=O)(=O)c1ccccc1 | 4.36% | 
COc1cc(/C=N/NC(=O)CNC(=O)c2ccncc2)ccc1OC(C)=O | 3.06% | 
Cc1nc2ccccn2c1C(=O)NN=C1CCN(C)CC1 | -1.15% | 
CCC1CCCCN1C(=O)Cn1c(=O)n(CCCCCC(=O)NCc2ccccc2)c(=O)c2sccc21 (centres undefined) | -16.2% | 
COc1ccc(-c2nnc(SCC(=O)c3cccs3)o2)c(OC)c1 |  | 2.39 µM (active)
COc1ccc(CCNCc2c(C(=O)O)c(C)n(Cc3cccc(C)c3)c2C)cc1OC | -0.123% | 
CCCN=C1NC(=O)C(CC(=O)NCCc2ccc(OC)c(OC)c2)S1 (centres undefined) | 3.61% | 
CCC(=O)N1CCc2cc(CNC(=O)Nc3ccccc3Cl)ccc21 | -15.3% | 
CCOC(=O)CN1C(C(=O)c2ccccc2)=C(OC(=O)C(C)(C)C)c2ccccc2S1(=O)=O | 3.84% | 
CCc1ccc(NC(=O)C(=O)NNC(=O)c2cccs2)cc1 |  | 16.9 µM (active)
COc1ccccc1CNC(=O)c1cc(=O)c2ccccc2o1 | -11.9% | 
Cc1ccc(C(=O)Cn2cc([N+](=O)[O-])nc2C)cc1 | 1.35% | 
COc1cccc(N2CC(NC(=O)/C=C\c3ccccc3)CC2=O)c1 (centres undefined) | 1.08% | 
Cc1cccc2c1-c1sc(C(=O)Nc3ccc(F)cc3F)cc1CO2 | -14% | 
CN1CCN(S(=O)(=O)c2ccc(NC(=O)C3CCCO3)cc2)CC1 (centres undefined) | 4.41% | 
O=C(Cn1c(=O)nc(-c2ccccc2)c2cc(Cl)ccc21)NCc1ccc(Cl)cc1 | 3.37% | 
CCc1ccc(CNC(=O)C2CCN(c3nn4cc(-c5ccc(F)cc5)nc4s3)CC2)cc1 | 1.26% | 
Cc1ccc(-c2nn(-c3ccccc3)cc2CN(Cc2ccccc2)C(=O)CCC(=O)O)o1 | -0.788% | 
Cc1cccc(N(CC(=O)Nc2ccc(-c3nc4ccc(C)cc4s3)cc2)S(C)(=O)=O)c1 |  | 5.36 µM (active)
Cc1ccsc1CN(C(=O)c1oc2ccc(Br)cc2c1C)C1CCS(=O)(=O)C1 (centres undefined) | 0.561% | 
CCN(CC)S(=O)(=O)c1ccc(N2CCOCC2)c(NC(=O)C(C)Oc2ccc(F)cc2)c1 (centres undefined) | 4.08% | 

SMILES | activity change, negative = inhibition | Potency
Oc1ccccc1-c1nc(/C=C/c2ccc(F)cc2)no1 |  | 0.757 µM (active)
COc1cc(CNCCSc2nnnn2C)ccc1OCc1c(F)cccc1Cl | 3.54% | 
Fc1ccc2[nH]c3c(N4CCN(Cc5ccc6c(c5)OCO6)CC4)ncnc3c2c1 | -1.87% | 
CCOc1ccc(N(CC)S(=O)(=O)N2CCCC(C(=O)Nc3ccc(C(C)=O)cc3)C2)cc1 (centres undefined) | 2.45% | 
CCCN(CCC)C(=O)Cn1c(=O)n(-c2ccc(Cl)cc2)c(=O)c2c3c(sc21)CCCCC3 | 4.78% | 
O=C(CSc1ncnc2c1cnn2CCc1ccccc1)Nc1ccc(F)cc1 | 4.06% | 
O=C(CSCc1cnn(-c2ccccc2)c1-n1cccc1)NCc1ccc(Cl)cc1 | -4.45% | 
CCOC(=O)c1c(NC(=O)c2ccc(N3CCOCC3)c([N+](=O)[O-])c2)sc(C)c1C | 0.104% | 
CC1(C)CC(=O)C=C(c2ccc(Cl)c(C(F)(F)F)c2)C1 | -1.98% | 
O=C(COC(=O)/C=C/c1ccc2c(c1)OCO2)NC1CCS(=O)(=O)C1 (centres undefined) | 4.04% | 
Cc1c(C(=O)NCc2ccccc2Br)oc2ccc3c(c12)C(=O)CC(C)(C)O3 |  | 1.69 µM (active)
CCOC(=O)c1ccc(NC2=CC(c3ccc(OCC)cc3)N(c3ccc(C(=O)OCC)cc3)C2=O)cc1 (centres undefined) | -7.59% | 
O=C(NC1CC(=O)N(c2ccccc2)C1)c1ccco1 (centres undefined) | -0.409% | 
O=C(Nc1ccc(N2CCOCC2)c(Cl)c1)c1ccc(S(=O)(=O)N2CCOCC2)cc1 | 2.53% | 
COC(=O)c1ccccc1NS(=O)(=O)c1ccc2c(c1)CCCN2C(C)=O | -13.4% | 
Cc1cccc(C(=O)N2c3nc(-c4ccco4)nn3C3(CCCCC3)[C@@H]3CCCC[C@@H]32)c1 | -9.38% | 
CC(C)c1ccc(-c2noc(C3CCCN(S(C)(=O)=O)C3)n2)cc1 (centres undefined) |  | 19 µM (active)
CCCc1nc2ccccc2c(C(=O)OCC(=O)c2ccc3c(c2)NC(=O)CO3)c1CC | -0.523% | 
O=C(Nn1c(SCc2ccc([N+](=O)[O-])cc2)nc2ccccc2c1=O)c1ccc(F)cc1 |  | 16.9 µM (active)
CN(C)CCN=c1cc(-c2ccccc2)oc2ccc(Cl)cc12 |  | 6.01 µM (active)
COc1cc(C(=O)N2CCN(c3ccc(Nc4ccc(C)cc4)nn3)CC2)cc(OC)c1OC | 1.35% | 
CCCCc1nn2c(=O)cc(COC(=O)c3cccc(NC(=O)COc4ccccc4)c3)nc2s1 | -7.88% | 
c1ccc2[nH]c(-c3nc4ccccc4[nH]3)nc2c1 |  | 2.13 µM (active)
COc1ccc(C(C#N)Nc2ccccc2C)cc1 (centres undefined) | -19% | 
Cc1ccc(CNC(=O)CSc2c3c(nc4cc(Cl)ccc24)CCCC3)cc1 | 3.6% | 
COc1cc(CN(C(=O)c2ccccc2Br)c2ccccn2)cc(OC)c1OC | 7.3% | 

SMILES | activity change, negative = inhibition | Potency
CCC(=O)N1N=C(c2ccc(OC)cc2)CC1c1cn(-c2ccccc2)nc1-c1cccs1 (centres undefined) | 0.511% | 
Cc1c(C(=O)OCC(=O)N2CCCC2=O)oc2ccccc12 |  | 16.9 µM (active)
Cc1ccc(-c2nc(CS(=O)(=O)CC(=O)NCc3ccccc3Cl)c(C)o2)cc1 | 2.41% | 
CCCCn1c(SCc2ncc(-c3ccccc3)o2)nc2cc(S(N)(=O)=O)ccc21 | -17.5% | 
O=C(O)c1ccc(N/N=C/c2ccc3ncccc3c2)cc1 |  | 0.675 µM (active)
Cn1c(=O)n(C)c2cc(C(=O)Nc3ccc(Br)cc3)ccc21 |  | 15.1 µM (active)
O=C(Cn1cnc2c(oc3ccccc32)c1=O)Nc1ccc(OC(F)(F)F)cc1 | 1.89% | 
COc1cccc(-c2nn(-c3ccccc3)cc2/C=C(\C#N)C(=O)NCCCn2ccnc2)c1 | -21.4% | 
COc1cc2c(=O)c(S(=O)(=O)c3ccc(C(C)C)cc3)cn(Cc3ccccc3C)c2cc1OC | -1.62% | 
CC(C)N(C(=O)CSc1nnc(NC2CC2)s1)c1ccccc1 | 1.23% | 
COC(=O)CSc1nnc(-c2cccnc2)o1 | 4.39% | 
O=C(N/N=C/c1ccc(OCC2COCCO2)cc1)c1ccc(Br)cc1 (centres undefined) | -3.87% | 
O=C(O)CS/C(=C\c1ccc(F)cc1)c1nc2ccccc2s1 |  | 23.9 µM (active)
Cc1cccc(OCC(=O)Nc2ccccc2F)c1 |  | 21.3 µM (active)
O=C(/C=C(O)/C=C/c1ccc(O)cc1)/C=C/c1ccc(O)cc1 | -22.6% | 
CCCCc1cc(=O)oc2c(C)c(OCC(=O)N3CCC(C(N)=O)CC3)ccc12 | 6.74% | 
COc1ccc(NC(=O)Nc2ccc3nsnc3c2)cc1 |  | 6.75 µM (active)
Cc1cc(=O)oc(C)c1C(=O)Nc1cnc2ccccc2c1 | -0.785% | 
CCc1ccc(NC(=O)c2cc(S(=O)(=O)N3CCCC(C)C3)cn2C)cc1 (centres undefined) | -1.37% | 
COc1ccc(CNC(=O)CCc2c(C)nn(-c3ccc(N4CCCC4)nn3)c2C)cc1 | 3.1% | 
Cc1cc(C)nc(NS(=O)(=O)c2ccc(N/C=C\C(=O)c3cccs3)cc2)n1 | -7.27% | 
Cc1ccc(CNC(=O)CSC2=Nc3ccccc3C3=NC(C)C(=O)N23)cc1 (centres undefined) | -7.16% | 
CCn1cc(C(=O)NCc2ccccc2)c(=O)c2cc(S(=O)(=O)N3CCCCC3)ccc21 | -1.44% | 
O=C(COC(=O)/C=C/c1cn(-c2ccccc2)nc1-c1cccnc1)Nc1ccc(Cl)cc1Cl | 5.4% | 
Cn1c(SCC(=O)N2CCCC2)nnc1-c1cccs1 | 0.337% | 
CN(c1ccc2nc3ccccc3c(=O)n2n1)C1CCCCC1 |  | 0.169 µM (active)

SMILES | activity change, negative = inhibition | Potency
COc1cc(/C=N/NC(=O)c2cccnc2)ccc1OC(=O)c1cccc(Br)c1 | 0.287% | 
O=C(CCc1ccccc1)NCc1ccc2c(c1)CCN2C(=O)c1ccccc1 | -14% | 
COc1ccc(OC)c(S(=O)(=O)Nc2cccc(-c3ccc4nncn4n3)c2)c1 | -5.1% | 
CCC(=O)c1cc2c(cc1NC(=O)c1cccs1)OCCO2 | -16.3% | 
COc1ccc(S(=O)(=O)N2CCSCC2)cc1 | 2.73% | 
O=C(c1ccc(Cl)cc1)n1nc(-c2cccnc2)nc1NCc1ccc(F)cc1 | -0.314% | 
Cc1ccc(-c2nn(CCC(=O)Nc3ccc(OC(F)(F)F)cc3)c(=O)c3ccccc23)cc1 | 1.85% | 
CCC(C(=O)Nc1cccc(Cl)c1C)n1nc(-c2ccc(C)cc2)ccc1=O (centres undefined) | 3.5% | 
COc1ccc(-c2nc(CN3CCC(C(=O)NCCN(CC(C)C)CC(C)C)CC3)c(C)o2)cc1OC | -5.23% | 
COc1ccc(N2CCN(C(=O)C3CCCN(C(=O)c4cc5sccc5n4C)C3)CC2)cc1 (centres undefined) | -10.7% | 
Cc1ccc(NC(=O)CCCNC(=O)c2ccc(Cl)cc2)cc1S(=O)(=O)N1CCCCC1 | -1.07% | 
O=C(CCc1nc(CN2CCN(S(=O)(=O)c3ccc(Br)cc3)CC2)no1)N1CCCCC1 | -2.89% | 
CC(C)CNC(=O)CC(c1ccccc1)c1c(O)ccc2ccccc12 (centres undefined) | 8.33% | 
O=c1c2c(nc3n1CCCCC3)sc1c(O)cccc12 |  | 4.26 µM (active)
Cc1ccccc1-n1c(SCC(=O)NCc2cccs2)nnc1-c1ccncc1 | -0.77% | 
COc1ccc(Nc2nc(-c3ccccc3)cs2)cc1 |  | 0.601 µM (active)
Cc1cccc(C(C)C)c1NC(=O)C(NS(=O)(=O)c1cccc2nsnc12)c1ccccc1 (centres undefined) | -2.84% | 
O=C(N/N=C\c1cccnc1)c1cc(-c2ccccc2)nc2c(Cl)cccc12 | -16.6% | 
COCCN(C(=O)C(C)C)c1nnc(-c2ccc(C(C)(C)C)cc2)s1 |  | 15.1 µM (active)
CC(C)(C)OC(=O)Nc1ccc([C@@H](NC(=O)OC(C)(C)C)C(=O)OC(C)(C)C)cc1 | 2.72% | 
C=CCn1c(=O)c(C(=O)NCc2ccc3c(c2)OCO3)c(O)c2ccccc21 | -0.503% | 
Cc1cccc(NC(=O)CN2CCN(CC(=O)NCC3(N4CCCCC4)CCCCC3)CC2)c1C | 6.22% | 
COCCCNC(NC(=O)c1ccc(OC)cc1)C(Cl)(Cl)Cl (centres undefined) | -0.556% | 
Cc1ccc(-c2ccc(=O)n(CC(=O)NCCCN3CCCCC3)n2)cc1 | 1.61% | 
Cc1ccc(/C=N/NC(=O)Cn2nc(C)c(Br)c2C)o1 | 3.49% | 
Cc1ccc2nc(-c3ccc(NC(=O)c4cccnc4)cc3)oc2c1 |  | 5.36 µM (active)
